For 33 compounds, outcome results are on record in PubChem BioAssay AID651844 (Broad Institute, 2012).

Potency and affinity values are given separately. Inconclusive results are not listed. Where a call stands in place of a potency, no number is given. Calls of active or inactive are those of the source.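 How the source made its calls: active means every test run shows a luminescence drop with half-maximal concentration at most twice the top tested dose; inconclusive means test runs disagree, weak flat response, or unreliable curve fit; inactive means the rest.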

The nature of the experiment: mouse fibroblast viability loss – cell-based, dry powder samples, cytotoxicity control, dose response (AID 651844). The conditions noted are these: NIH/3T3 viability, CellTiter-Glo ATP luminescence, 90 h; series mostly up to 16 µM.
Turning to `CC(C)N(C)C(=O)c1cccc(NC(=O)c2ccncc2)c1OCCCN(C)C(=O)OC(C)(C)C`, the result was inactive.

With `CNC[C@@H]1Oc2c(NC(=O)c3ccncc3)cccc2C(=O)N(C(C)C)C[C@H]1C`, the compound was called inactive.

For the compound `C[C@H]1CN([C@@H](C)CO)C(=O)c2cccc(NC(=O)c3ccncc3)c2O[C@@H]1CN(C)Cc1ccncc1`, the compound was classed as inactive.

Regarding `C[C@H]1CN([C@@H](C)CO)C(=O)c2cccc(NC(=O)c3ccncc3)c2O[C@@H]1CN(C)Cc1ccc2c(c1)OCO2`, the compound was called inactive.

Regarding `C[C@H]1CN([C@@H](C)CO)C(=O)c2cccc(NC(=O)c3ccncc3)c2O[C@@H]1CN(C)Cc1ccccc1`, the call was inactive.

For the compound `C[C@H]1CN([C@@H](C)CO)C(=O)c2cccc(NC(=O)c3ccncc3)c2O[C@@H]1CN(C)Cc1ccc(C(=O)Nc2ccccc2N)cc1`, the call was inactive.

As for `C[C@@H]1CN([C@@H](C)CO)C(=O)c2cccc(NC(=O)c3ccncc3)c2O[C@@H]1CN(C)Cc1ccc(Oc2ccccc2)cc1`, the call was inactive.

`CC(C)N1C[C@H](C)[C@@H](CN(C)Cc2ccc(Cl)cc2)Oc2c(NC(=O)c3ccncc3)cccc2C1=O`: the compound was called inactive.

With `C[C@@H]1CN([C@H](C)CO)C(=O)c2cccc(NC(=O)c3ccncc3)c2O[C@H]1CN(C)Cc1ccc2c(c1)OCO2`, the compound was called inactive.

With `CNC[C@H]1Oc2c(NC(=O)c3ccccc3)cccc2C(=O)N(C(C)C)C[C@@H]1C`, the call was inactive.

With `C[C@@H]1CN([C@@H](C)CO)C(=O)c2cccc(NC(=O)c3ccncc3)c2O[C@H]1CN(C)Cc1ccncc1`, the result was inactive.

Consider `COc1ccc(CN(C)C[C@H]2Oc3c(NC(=O)c4ccncc4)cccc3C(=O)N([C@@H](C)CO)C[C@@H]2C)cc1`, for which the call was inactive.

`CC(C)N1C[C@H](C)[C@@H](CN(C)C(=O)OC(C)(C)C)Oc2c(C(=O)Nc3ccncc3)cccc2C1=O`: the compound was classed as inactive.

As for `CC(C)N1C[C@H](C)[C@@H](CN(C)C(=O)OC(C)(C)C)Oc2c(NC(=O)c3ccncc3)cccc2C1=O`, the compound was classed as inactive.

For the compound `CC(C)N1C[C@H](C)[C@@H](CN(C)Cc2ccc(Oc3ccccc3)cc2)Oc2c(NC(=O)c3ccccn3)cccc2C1=O`, the compound was called inactive.

`C[C@@H]1CN([C@@H](C)CO)C(=O)c2cccc(NC(=O)c3ccncc3)c2O[C@H]1CN(C)Cc1cccc(Cl)c1`: the compound was called inactive.

For `CC(C)N(C)C(=O)c1cccc(NC(=O)c2ccncc2)c1OCCCN(C)Cc1ccc(Cl)cc1`, the call was inactive.

Consider `CC(C)N1C[C@H](C)[C@@H](CN(C)Cc2cccc(Cl)c2)Oc2c(NC(=O)c3ccncc3)cccc2C1=O`, for which the compound was classed as inactive.

For the compound `CCCn1ncc(CN(C)C[C@H]2Oc3c(NC(=O)c4ccncc4)cccc3C(=O)N(C(C)C)C[C@@H]2C)c1C`, the outcome was inactive.

For `C[C@H]1CN([C@@H](C)CO)C(=O)c2cccc(NC(=O)c3ccncc3)c2O[C@@H]1CN(C)Cc1ccc(C(F)(F)F)cc1`, the compound was classed as inactive.

Take `CC(C)N1C[C@H](C)[C@@H](CN(C)Cc2ccc(Oc3ccccc3)cc2)Oc2c(NC(=O)c3ccccc3)cccc2C1=O`: the compound was classed as inactive.

For the compound `CC(C)N1C[C@H](C)[C@@H](CN(C)Cc2ccccc2Cl)Oc2c(NC(=O)c3ccncc3)cccc2C1=O`, the call was inactive.

In the case of `CC(C)N1C[C@H](C)[C@@H](CN(C)C(=O)OC(C)(C)C)Oc2c(C#N)cccc2C1=O`, the compound was called inactive.

For the compound `CC(C)N1C[C@H](C)[C@@H](CN(C)Cc2ccccc2)Oc2c(NC(=O)c3ccncc3)cccc2C1=O`, the compound was called inactive.

As to `CC(C)N1C[C@H](C)[C@@H](CN(C)Cc2ccc(Oc3ccccc3)cc2)Oc2c(NC(=O)c3cccnc3)cccc2C1=O`, the compound was classed as inactive.

As to `CC(C)N1C[C@H](C)[C@@H](CN(C)C(=O)OC(C)(C)C)Oc2c(NC(=O)c3cccnc3)cccc2C1=O`, the result was inactive.

For `CC(C)N1C[C@@H](C)[C@H](CN(C)Cc2ccc(Oc3ccccc3)cc2)Oc2c(cccc2N(C)C(=O)c2ccncc2)C1=O`, the result was inactive.

On to `CC(C)N1C[C@H](C)[C@@H](CN(C)C(=O)OC(C)(C)C)Oc2c(C(=O)O)cccc2C1=O`, for which the result was inactive.

Take `C[C@H]1CN([C@@H](C)CO)C(=O)c2cccc(NC(=O)c3ccncc3)c2O[C@@H]1CN(C)Cc1ccc(C(=O)O)cc1`: the compound was called inactive.

For `CC(C)N1C[C@H](C)[C@@H](CN(C)C(=O)OC(C)(C)C)Oc2c(NC(=O)c3ccccc3)cccc2C1=O`, the result was inactive.

On to `C[C@@H]1CN([C@@H](C)CO)C(=O)c2cccc(NC(=O)c3ccncc3)c2O[C@H]1CN(C)Cc1ccc(C(=O)O)cc1`, for which the result was inactive.

With `CC(C)N1C[C@H](C)[C@@H](CN(C)CC2CCOCC2)Oc2c(NC(=O)c3ccncc3)cccc2C1=O`, the compound was classed as inactive.

Take `CC(C)N1C[C@H](C)[C@@H](CN(C)C(=O)OC(C)(C)C)Oc2c(NC(=O)c3ccccn3)cccc2C1=O`: the compound was called inactive.
